In PubChem BioAssay (EPA / NIEHS):
Calls of active or inactive are those of the source. How the source made its calls: active means hit-call score of the fitted dose curve at least 0.9, where 1 is the maximum; inactive means score below 0.9.

Experiment: ATG_AP_2_CIS: Attagene CIS-FACTORIAL HepG2 Assay for human Activator Protein 2 (AP-2) (AID 2282932)
Details: HepG2 AP-2 cis-reporter, Attagene transcription factor profiling; actives raise or lower the signal
Description: ATG_CIS is a cell-based, multiplexed-readout assay that uses HepG2, a human liver cell line, with measurements taken at 24 hours after chemical dosing in a 24-well plate.ATG_AP_2_CIS is one of 52 assay component(s) measured or calculated from the ATG_CIS assay. It is designed to make measurements of mRNA induction, a form of inducible reporter, as detected with fluorescence intensity signals by Reverse transcription polymerase chain reaction (RT-PCR) and Capillary electrophoresis technology.Data from the assay component ATG_AP_2_CIS was analyzed into 1 assay endpoint. This assay endpoint, ATG_AP_2_CIS, was analyzed with bidirectional fitting relative to DMSO as the negative control and baseline of activity. Using a type of inducible reporter, measures of mRNA for gain or loss-of-signal activity can be used to understand the reporter gene at the transcription factor-level as they relate to the gene TFAP2A and TFAP2B and TFAP2D. Furthermore, this assay endpoint can be referred to as a primary readout, because this assay has produced multiple assay endpoints where this one serves a reporter gene function. To generalize the intended target to other relatable targets, this assay endpoint is annotated to the dna binding intended target family, where the subfamily is basic helix-turn-helix leucine zipper.
Human liver HepG2 cells are transiently transfected with multiple reporter transcription units (MRTUs) in 6-well plates using FuGene 6 reagent (Roche; 3 ml FuGene/1 mg DNA). The MRTU constructs are regulated by a cis-regulating element (promoter). […] A major difference between the CIS and TRANS system is that in CIS activities of endogenous TFs are measured, whereas the TRANS assay evaluates changes in activities of exogenous, chimeric NR-Gal4 proteins. […] At the end of 24 hour incubation, total RNA was isolated using TriZol reagent (Invitrogen). The isolated RNA is then reverse-transcribed using oligo(dT) primer and Mo-MLV reverse transcriptase (Invitrogen) with DNAse I (Ambion) treatment for 30 min. The one-tenth of the produced cDNA was amplified by PCR using Taq DNA polymerase (Invitrogen) and two reporter sequence-specific primers. The PCR products were fluorescently labeled by primer extension with 6-arboxyfluorescein (6-FAM) 5'-labeled reporter sequence-specific primer (2 min at 95 C, 20 s at 68 C and 10 min at 72 C) and these products were digested with 5U of HpaI (New England Biolabs) for 2h at 37 C. The fragments were purified using Qiaquick PCR columns (Qiagen), analyzed on an ABI 3130xL genetic analyzer (Applied Biosystems) with peak positions identified by using a set of X-rhodamine (ROX)-labeled MapMarker1000 molecular weight standards (BioVentures). The raw capillary electrophoresis data was processed using Attagraph software (Attagene).

Compound	outcome	AC50
CN(CCOc1ccc(CC2SC(=O)NC2=O)cc1)c1ccccn1 (stereo not given)	inactive	
CN(C)c1ccc(O)c2c1C[C@H]1C[C@H]3[C@H](N(C)C)C(=O)C(C(N)=O)=C(O)[C@@]3(O)C(=O)C1=C2O	inactive	
O=C(Nc1ccccc1)c1cc([N+](=O)[O-])ccc1Cl	inactive	
CC(=O)O[C@H](CC(=O)[O-])C[N+](C)(C)C	inactive	
Cc1ccc(C(=O)O)o1	inactive	
c1ccc(CCCc2ccccn2)cc1	inactive	
CC(=O)Nc1ccc(C)cc1C	inactive	
NC(=O)c1ccccc1Cl		76.4 µM (active)
Cc1ccc(C(C)C)cc1O	inactive	
CC(C)=CCCC(C)CC=O (stereo not given)	inactive	
CC(=O)c1c(C)cc(C(C)(C)C)cc1C	inactive	
CC1CCC2CC1C2(C)C (stereo not given)	inactive	
C=C(C)C(=O)OCc1ccccc1	inactive	
O=C[C@@H](O)[C@H](O)[C@H](O)CO	inactive	
CNCCCC12CCC(c3ccccc31)c1ccccc12	inactive	
OCCOc1cccc(OCCO)c1	inactive	
Cc1ccc(S)cc1	inactive	
COc1ccc(NC(=O)CC(C)=O)cc1	inactive	
CCCc1c(OCCCOc2ccc(OCC(=O)O)cc2)ccc(C(C)=O)c1O	inactive	
O=C=NC1CCC(CC2CCC(N=C=O)CC2)CC1 (stereo not given)	inactive	

Compound	outcome	AC50
O=C1NC(=O)c2ccccc21	inactive	
CCCOCC(C)O (stereo not given)	inactive	
CC1COc2ccccc2N1C(=O)C(Cl)Cl (stereo not given)	inactive	
CC(C)(C)C(=O)c1ccccc1	inactive	
Nc1cc([N+](=O)[O-])ccc1O	inactive	
CCOC(=S)SSC(=S)OCC	inactive	
C=CCOc1nc(OCC=C)nc(OCC=C)n1	inactive	
Cc1ccc(C=O)cc1	inactive	
CCCCCCCCCCCCOCCO		57.4 µM (active)
CCCCN	inactive	
CSc1nnc(C(C)(C)C)c(=O)[nH]1	inactive	
ClCCCl	inactive	
CCCCC/C=C/C=C/C=O	inactive	
CCCC(=O)OCCC(C)CCC=C(C)C (stereo not given)	inactive	
C[C@]12CC[C@H]3[C@@H](CCC4=CC(=O)CC[C@@]43C)[C@@H]1CC[C@@H]2C(=O)CO	inactive	
O=C(O)Cc1cccc2ccccc12	inactive	
CN1Cc2c(N)cccc2C(c2ccccc2)C1 (stereo not given)	inactive	
CO[Si](C)(OC)c1ccccc1	inactive	
CC(C=O)Cc1ccc(C(C)C)cc1 (stereo not given)	inactive	
OCC(CO)(CO)COCC(CO)(CO)CO	inactive	
